Screening data: PubChem BioAssay, The Scripps Research Institute Molecular Screening Center
ssDAF12 agonist – activators of S. stercoralis DAF-12 nuclear receptor; activation, % at 6.8 µM; HEK293 ssDAF-12/GRIP1 lit1-tk-luc reporter, luminescence; % of 3 µM dafachronic acid response; 370,000 tested, 1% active;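 active = activation above the mean over all tested compounds plus 3 SD, cut at about 0.9% in these data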;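 note: 0% = DMSO-only wells and 100% = 3 µM delta7-dafachronic acid wells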
DAX1 inh-1 – inhibits human nuclear receptor DAX1 | HEK293 Gal4-DAX1 luciferase reporter, luminescence | 340,000 tested, 0.99% active | inhibition, % at 6.75 µM | P51843;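 active = inhibition above the mean over all tested compounds plus 3 SD, cut at about 4.2% in these data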;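 note: 0% = DAX1-transfected cells with DMSO and 100% = empty-vector control cells with DMSO; inhibition shows as a rise in luminescence from relieved DAX1 repression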
Target sequence (P51843 207-470 limits assumed): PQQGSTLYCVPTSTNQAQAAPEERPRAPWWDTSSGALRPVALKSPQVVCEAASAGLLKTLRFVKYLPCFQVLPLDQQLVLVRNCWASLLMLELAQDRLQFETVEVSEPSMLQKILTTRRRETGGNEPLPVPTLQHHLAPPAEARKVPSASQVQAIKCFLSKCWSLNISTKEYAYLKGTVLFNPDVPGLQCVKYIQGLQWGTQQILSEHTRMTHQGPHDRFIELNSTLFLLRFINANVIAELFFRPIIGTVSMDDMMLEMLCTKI
hgDAF-12 ag – hgDAF-12 agonism, primary luciferase screen; HEK293 GAL4-hgDAF12 UAS-luciferase reporter, agonist luminescence; normalized to butyrate control; activation, % at 6.8 µM; 370,000 tested, 1.8% active; AID 687014;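 active = activation above a cutoff set at the mean of all screened compounds plus 3 SD, cut at about 10% in these data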;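 note: 0% = DMSO wells and 100% = sodium butyrate wells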
hcDAF12 agonist – H. contortus DAF-12 activation, primary screen | HEK293 hcDAF-12 lit1-tk-luc reporter, luminescence; 0% DMSO, 100% Δ7-dafachronic acid | activation, % at 6.8 µM | 370,000 tested, 1.4% active;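 active = activation above the mean of all tested compounds plus 3 SD, cut at about 5.5% in these data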;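 note: 100% = response to 3 µM Δ7-dafachronic acid high control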
DAX1 inh-2 – inhibitors of DAX1 repression of SF-1 activated StAR promoter. HEK293T StAR-luciferase reporter, SF-1/DAX-1 repression relief. 370,000 tested, 1.1% active. inhibition, % at 6.8 µM;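 active = inhibition above the mean over all tested compounds plus 3 SD, cut at about 3.6% in these data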;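 note: 0% = DAX-1 cells with DMSO and 100% = cells lacking DAX-1 with DMSO; higher inhibition means more luminescence from relief of DAX-1 repression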
hgDAF12 ag – hgDAF-12 agonism, confirmation assay; shares compounds with hgDAF-12 ag; HEK293 GAL4-hgDAF12 luciferase reporter, agonist mode; percent of butyrate response; activation, % at 6.8 µM; 3,300 tested, 80% active;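 active = mean activation over triplicate wells above the hit cutoff derived from the earlier primary screen, cut at about 11% in these data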;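 note: 0% = DMSO low control and 100% = 2 mM sodium butyrate high control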
LXRb DAF12 ctr – counter-screen for DAF-12 agonists: agonists of human LXR-beta. shares compounds with hgDAF-12 ag. HEK293 Gal4-LXR luciferase reporter, 24 h. activation, % at 6.8 µM. 3,300 tested, under 10 active;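 active = mean activation of the triplicate above a set limit carried over from the primary screen, none filed active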
The depositor's hits bear a star; / = no result shown. Shown are actives, neighbours in structure and some others; about 4.1% of the full set was active somewhere.

SMILES	ssDAF12 agonist	DAX1 inh-1	hgDAF-12 ag	hcDAF12 agonist	DAX1 inh-2	hgDAF12 ag	LXRb DAF12 ctr
COc1ccccc1NS(=O)(=O)c1cc(C(=O)NCC(C)(C)N2CCOCC2)ccc1C	-0.9	-0.7	-0.6	0.2	0.9	/	/
CCc1nc2c(OCC(=O)C(C)(C)C)cccn2c1N(C)C(=O)c1ccco1	-0.8	/	-1.5	-1.0	1.9	/	/
Oc1oc(-c2ccccc2)nc1/C=N/c1ccccn1	-1.3	1.4	16.1*	1.7	3.1	9.3	0.2
Cc1c(Br)cccc1NC(=O)c1sccc1-n1cccc1	-1.3	-1.3	0.3	-1.2	-1.4	/	/
CC(C)c1ccc(C2NC(=O)c3ccccc3O2)cc1 (configuration not stated)	-0.9	0.8	4.7	2.4	0.9	/	/
Cc1c(C(=O)NC(C)c2ccccn2)oc2c(Cl)cccc12 (configuration not stated)	-0.3	-1.5	-0.7	5.2	-0.8	/	/
Cc1ccc(N2C(=O)c3ccc(N)cc3C2=O)cc1	0.7	0.0	15.7*	4.3	2.1	16.0*	0.5
COc1ccc(C(=O)O/N=C(\N)c2ccncc2)cc1OC	-1.0	1.2	4.5	0.2	-0.2	/	/
COc1ccc2cc(CCNC(=O)c3cccs3)c(=O)[nH]c2c1	-0.1	2.8	15.4*	4.2	4.0*	11.4*	0.5
CC(C)C[C@H]1COc2cc(N3CCCC3)ccc2S(=O)(=O)N1	-1.6	/	-1.7	-1.5	-0.9	/	/
COc1ccc(NC(=O)COc2ccc(C)cc2)c([N+](=O)[O-])c1	-1.2	/	3.4	-0.4	0.4	/	/
CCCCSc1ncc(C(=O)OCC)c(N)n1	0.6	2.5	15.1*	3.7	3.7*	11.3*	0.8
COc1cc(/C=C2\SC(=S)N(Nc3ccccc3)C2=O)ccc1O	-0.7	1.4	14.0*	4.9	1.8	14.7*	0.9
COCCNC(=O)/C(C#N)=C/c1cc(C)n(-c2ccc(C)cc2)c1C	0.0	0.4	21.6*	6.1*	3.4	14.8*	0.8
CCNC(=S)N1CCCC(c2nc3ccc(C)cc3[nH]2)C1 (configuration not stated)	-1.0	-0.7	-0.4	0.4	-1.2	/	/
Cc1ccsc1/C=N/NC(=O)c1sccc1C	1.6*	3.0	13.3*	7.2*	3.7*	17.5*	0.8
Cc1ccc(NC(=O)c2cc3cccc([N+](=O)[O-])c3[nH]2)cc1	1.3*	3.7	13.4*	4.2	2.3	18.8*	0.7
Nc1ccc(O)c([N+](=O)[O-])c1	-0.7	-0.4	-1.6	0.3	0.5	/	/
CN(C)/C=N/c1nc(-c2ccc3ccccc3c2)cs1	0.3	5.0*	17.9*	4.3	2.4	12.2*	0.6
O=c1[nH]c2ccccc2nc1-c1ccccc1	-0.1	-0.1	15.8*	0.3	1.4	7.2	0.1
CCN(CC(=O)Nc1c(F)cccc1F)C(=O)CSCc1ccc(C)cc1	-0.9	1.0	-3.3	-1.6	1.0	/	/
O=C(Nc1ccccc1)Nc1ccccc1Br	-0.1	0.6	19.3*	5.2	4.1*	7.2	0.4
COCCSc1ncccc1-c1nc2ccccc2[nH]1	0.1	/	3.3	0.2	-0.2	/	/
Cc1csc(NC(=O)c2ccc(Cl)cc2[N+](=O)[O-])n1	0.2	0.8	14.5*	1.1	1.3	10.7*	0.4
COC(=O)C1=C(C)N(Cc2ccccc2C(F)(F)F)C(=NCc2cc(OC)c(OC)c(OC)c2)NC1CCc1ccccc1 (configuration not stated)	-0.3	/	-0.9	-0.6	-0.4	/	/
Cc1ccc(C(=O)COC(=O)c2ccc(O)cc2)cc1	-0.8	1.8	14.1*	-0.1	0.9	8.5	0.3
Cc1ccc2oc(-c3cccc(NC(=O)C4CCCO4)c3)nc2c1 (configuration not stated)	-0.1	1.0	3.8	4.5	1.2	/	/
O=c1[nH]c(CSc2ccccn2)nc2ccccc12	-0.4	1.2	17.6*	2.2	3.6*	13.9*	0.6
O=C1COc2ccc(S(=O)(=O)N3CCC(C(=O)NCc4ccc(F)cc4)CC3)cc2N1	-1.1	-0.6	0.5	-1.0	-0.3	/	/
